# Screens (PubChem BioAssay)
# A selection: hits, their analogues and other compounds. The true share with any hit is near 3%.
# D3 antag: antagonists of human D3 dopamine receptor; P35462; D3R cells, DiscoveRx beta-arrestin luminescence, antagonist mode; active compounds read low; max response, negative = inhibition, %; hit rate 2.5% among 360,000; in the data active means max response below about -50%
# Target sequence (P35462 whole entry, looked up): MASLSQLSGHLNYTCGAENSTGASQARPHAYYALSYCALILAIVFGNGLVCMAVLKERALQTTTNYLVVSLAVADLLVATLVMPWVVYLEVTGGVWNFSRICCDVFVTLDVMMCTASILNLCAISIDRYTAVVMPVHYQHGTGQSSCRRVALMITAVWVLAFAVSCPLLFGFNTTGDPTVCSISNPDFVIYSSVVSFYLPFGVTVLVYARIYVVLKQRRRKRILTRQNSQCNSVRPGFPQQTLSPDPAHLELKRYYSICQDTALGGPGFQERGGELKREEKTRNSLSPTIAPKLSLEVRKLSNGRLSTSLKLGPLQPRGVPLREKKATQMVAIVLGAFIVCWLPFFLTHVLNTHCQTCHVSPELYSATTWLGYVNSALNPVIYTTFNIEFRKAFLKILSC
#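 Cells expressing the human receptor were seeded at 1500 cells/well, incubated overnight at 37 degrees C in 5% CO2, then exposed to library compounds with dopamine controls for 90 minutes at 37 degrees C before luminescent detection.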
# Nrf2 activator: activates Nrf2 signaling; AREc32 ARE-luciferase reporter (MCF7-derived line), luminescence, 24 h; Potency, µM (top dose mostly 46.1 µM), most hits filed as activators; hit rate 0.31% among 410,000; AID 624171; further: nearly all actives have a fitted effect of over 65% in size
#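 Quantitative high-throughput format: AREc32 reporter cells, 1000 per well, received compound by pin transfer and were incubated 24 hr at 37 deg C, 5% CO2, before Steady-Glo luminescence detection.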
# GRP78 ERSR act: inducers of ER stress response in human glioma cells; AID 602332; Potency, µM, most hits filed as activators; hit rate 0.02% among 420,000; U87-MG GRP78 promoter luciferase reporter, 16 h; further: series mostly up to about 76 µM; nearly all actives have a fitted effect of over 35% in size
#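 ERSR induction read as luciferase luminescence (Bright-Glo, 10 min at room temperature) in stably transfected human U87-MG glioma cells exposed to compounds for 16 h, using GRP78 as sensor.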
# D3 ag: activates the human D3 dopamine receptor. hit rate 0.58% among 410,000. P35462. D3R DiscoveRx beta-arrestin cells, luminescence, 90 min. max activation, %. AID 652048; in the data active means max activation above about 30%
#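 Agonist-mode cell screen: cells plated at 1500/well and incubated overnight at 37 °C, then exposed to library compounds for 90 min at 37 °C. Detection reagent was added for 30–60 min at room temperature, and luminescence was read.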
# Numbers stand for hits; 0 = inactive; ? = inconclusive; - = no result given; [ ] = remark or other dose. Unless noted, the call rests on the fitted dose curve; in most records, active means well fitted curve in the direction sought with a large enough effect; inconclusive means small, poorly fitted or top-dose-only effect, or another doubt; inactive means no such curve, though single readings can be large; an effect the other way counts as inactive or inconclusive.
SMILES,D3 antag,Nrf2 activator,GRP78 ERSR act,D3 ag
CCCCc1cc(O)c(CCCC)c(O)c1,0,?,22µM,0
C[C@@H]1CN(Cc2ccc3c(c2)CN(C(=O)CCc2nc4ccc(F)cc4[nH]2)CCO3)C[C@H](C)O1,-,-,0,-
C(=N\n1cnc2ccccc21)/c1cccnc1,0,0,0,0
Cc1oc(-c2ccccc2NC(=O)C2CCCO2)nc1CNC(=O)c1cc(F)c(F)cc1F (configuration not stated),-,-,0,-
O=S(=O)(c1ccc(OCC(O)CN2CCCC2)cc1)N1CCOCC1 (configuration not stated),0,0,0,0
Cn1c(=O)c(/C=C/c2ccccc2)nc2ccccc21,0,5.01µM,0,0
CCc1nc2cc(C(=O)N[C@H]3CCCCNC3=O)cc(NC(=O)c3ccccc3OC)c2n1C,-,-,0,-
Cc1ccc([N+](=O)[O-])c(OCCN2CCC(Cc3ccccc3)CC2)c1,-83,0,0,0
Cc1cccc(-c2cccc(C(=O)N3CCc4c(cnc(C)c4CNC(=O)c4cncs4)C3)c2)c1,-,-,0,-
Cc1nn(CCOc2cccc(Cl)c2)c(C)c1[N+](=O)[O-],-64,0,0,0
Cc1ncc2c(c1CNC(=O)c1ccc3c(c1)OCO3)CCN(C(=O)c1csc3c1CCCC3)C2,-,-,0,-
OC(COc1ccc(OCC(O)CN2CCN(Cc3ccccc3)CC2)cc1)CN1CCN(Cc2ccccc2)CC1 (configuration not stated),?,0,0,0
O=[N+]([O-])c1ccc(O)c(/C=N/n2cnc3ccccc32)c1,0,0,0,0
COc1ccc(N2CCN(c3cc(C)c4cccc(C)c4n3)CC2)cc1,0,0,0,0
CSc1nsc(SC)c1NC(=O)Nc1ccccn1,0,10µM,0,0
O=C(N/N=C/C(Br)=C\c1ccccc1)c1ccc2nc[nH]c2c1,0,22.4µM,0,0
CCCCN1CCC2C=CCC(C(=O)O)C2C1=O (configuration not stated),-,-,0,-
CCC1CN(CCNC(=O)c2cccnc2OC)Cc2cc(OC)ccc2O1 (configuration not stated),-,-,0,-
COc1ccc2c(c1)CCc1cnc(-n3ncc(C(=O)NCCCc4ccncc4)c3C)nc1-2,-,-,0,-
CN(CCOc1ccccc1)Cc1ccccc1,-117.2,0,0,0
C=CCn1c(SCC(=O)Nc2sc(C)c(C)c2C(=O)OCC)nnc1-c1sc(N)nc1C,0,0,0,0
Brc1cccc(OCCn2ccnc2)c1,-65,0,0,0
COC(=O)c1ccc2c(=O)n(CCCCCC(=O)N3CCN(c4cc(Cl)ccc4C)CC3)c(=O)[nH]c2c1,-,0,0,0
CC(C)(C)Cc1c(-c2ccc(Cl)cc2)nc2c(Cl)cc(C(F)(F)F)cn12,0,0,0,37
COc1ccc(C(=O)C2CCCN(Cc3cc(C)c(O)c(C)c3)C2)c(OC)c1 (configuration not stated),?,0,0,0
SMILES,D3 antag,Nrf2 activator,GRP78 ERSR act,D3 ag
CCN1CCc2c(C#N)c(N3CCCCC3)nc(N3CCOCC3)c2C1,-53,0,0,0
CCCCNC(=O)NS(=O)(=O)c1ccc(C(=O)O)cc1,-,-,0,-
COc1ccc(Cl)c(-c2cc(C(=O)Nc3ccc(F)cc3)[nH]n2)c1,-52,0,0,0
O=C(COc1ccc(Cl)cc1)NNC(=S)NCc1ccccc1,0,0,0,0
CC(C)NCC#CCOc1ccc(Cl)cc1,0,0,0,0
COc1cccc(NC(=O)c2nc(S(C)(=O)=O)ncc2Cl)c1,-109,0,0,0
CCCCN1C(=N)N([C@@H](CCC)CN2CCC[C@H]2CN2C(N)=NC[C@@H]2Cc2ccccc2)C[C@H]1Cc1ccccc1,-79.5,0,0,0
CCc1noc(C)c1C(=O)N1CCCC(C(=O)c2cc(F)ccc2OC)C1 (configuration not stated),0,0,0,0
COC(=O)c1ccccc1NC(=O)c1nc(S(=O)(=O)Cc2cccc(C)c2)ncc1Cl,-,0,0,0
O=C1O[C@@H]2[C@@H](O)[C@H](O)O[C@@H]2[C@H]1O,-,-,-,0
